Inconclusive results are not listed. Activity calls are given as the source filed them. Unless noted, the call rests on the fitted dose curve; in most records, active means well fitted curve in the direction sought with a large enough effect; inconclusive means small, poorly fitted or top-dose-only effect, or another doubt; inactive means no such curve, though single readings can be large; an effect the other way counts as inactive or inconclusive.
Assays:
[1] = target: Lysosomal acid glucosylceramidase (Homo sapiens) (UniProt P04062); experiment: Glucocerebrosidase-p2 (AID 348; in the data active means potency below about 10 µM; further: potency means the concentration at half of the fitted maximal effect); conditions: purified GBA, blue fluorogenic substrate, 40 min
Sequence of Lysosomal acid glucosylceramidase (Homo sapiens) (P04062 whole entry, looked up): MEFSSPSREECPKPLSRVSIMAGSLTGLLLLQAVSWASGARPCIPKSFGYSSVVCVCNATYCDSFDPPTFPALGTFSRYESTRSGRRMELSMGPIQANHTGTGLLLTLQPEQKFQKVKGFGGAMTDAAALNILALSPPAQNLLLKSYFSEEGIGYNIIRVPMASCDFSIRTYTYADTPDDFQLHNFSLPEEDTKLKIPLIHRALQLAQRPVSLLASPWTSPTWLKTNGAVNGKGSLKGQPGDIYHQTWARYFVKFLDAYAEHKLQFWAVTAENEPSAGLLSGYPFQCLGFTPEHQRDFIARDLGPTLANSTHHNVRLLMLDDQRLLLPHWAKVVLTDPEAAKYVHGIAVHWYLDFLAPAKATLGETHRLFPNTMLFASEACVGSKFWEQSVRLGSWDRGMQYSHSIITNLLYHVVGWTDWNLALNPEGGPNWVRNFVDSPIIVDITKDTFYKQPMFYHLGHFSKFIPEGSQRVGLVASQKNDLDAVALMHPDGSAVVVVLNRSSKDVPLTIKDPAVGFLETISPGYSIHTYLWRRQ
Procedure, shortened: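 Normal human glucocerebrosidase (0.2 nM) with blue fluorogenic substrate (80 uM final) in citrate/phosphate pH 5.9 with 10mM sodium taurocholate, 0.01% tween-20; 40 min RT, NaOH/glycine stop; fluorescence Ex 365/Em 440; AC50 from a titration from 0.6 nM upwards.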

[2] = AP1 Signaling Pathway (AID 357; active means well fitted curve in either direction with a large enough effect, not every such curve was filed as active;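 further: ME-180 reporter cells stimulated with EGF at its EC50 level; on the % scale 0 is the no-effect control and ±100 the full control effect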); conditions: ME-180 AP-1-bla reporter, EGF-induced, beta-lactamase ratio, 5 h; at 7.69 µM (top of the series) unless noted
Procedure, shortened: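 Beta-lactamase reporter under AP-1 response element, ME-180 background. Stimulus: EC50 EGF. Compound exposure 5 h, 37 °C. Detection: CCF4, 2.5 h RT, 460/530 nm. Values: AC50 from titration.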

[3] = Stat Signaling Pathway (AID 446; active means well fitted curve in either direction with a large enough effect, not every such curve was filed as active;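 further: ME-180 cervical cancer cells given 40 pM IL-6 alongside compound; SIE-controlled beta-lactamase reporter measured as 460/530 nm FRET emission ratio; on the % scale 0 is the no-effect control and ±100 the full control effect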); conditions: ME-180 (cervical carcinoma) SIE beta-lactamase reporter, IL-6 stimulated, 5 h; at 7.69 µM (top of the series) unless noted
Procedure, shortened: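 Normalization used AC90 stimulation (300 pM IL-6) and AC90 inhibition (125 nM pan-JAK inhibitor at 40 pM IL-6). The underlying signal is SIE-driven beta-lactamase in ME-180 cells after 5 h IL-6 exposure with compound.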

[4] = target: Glucocorticoid receptor (Homo sapiens) (UniProt P04150); experiment: GR-GFP Redistribution (AID 450;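 active means compounds whose dose series gives a full or clear partial fitted curve of increased nuclear translocation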; further: potency means the concentration at half of the fitted maximal effect); conditions: U2OS GR-GFP nuclear translocation, laser cytometry, 2 h
Sequence of Glucocorticoid receptor (Homo sapiens) (P04150 whole entry, looked up, the tested form may be a part): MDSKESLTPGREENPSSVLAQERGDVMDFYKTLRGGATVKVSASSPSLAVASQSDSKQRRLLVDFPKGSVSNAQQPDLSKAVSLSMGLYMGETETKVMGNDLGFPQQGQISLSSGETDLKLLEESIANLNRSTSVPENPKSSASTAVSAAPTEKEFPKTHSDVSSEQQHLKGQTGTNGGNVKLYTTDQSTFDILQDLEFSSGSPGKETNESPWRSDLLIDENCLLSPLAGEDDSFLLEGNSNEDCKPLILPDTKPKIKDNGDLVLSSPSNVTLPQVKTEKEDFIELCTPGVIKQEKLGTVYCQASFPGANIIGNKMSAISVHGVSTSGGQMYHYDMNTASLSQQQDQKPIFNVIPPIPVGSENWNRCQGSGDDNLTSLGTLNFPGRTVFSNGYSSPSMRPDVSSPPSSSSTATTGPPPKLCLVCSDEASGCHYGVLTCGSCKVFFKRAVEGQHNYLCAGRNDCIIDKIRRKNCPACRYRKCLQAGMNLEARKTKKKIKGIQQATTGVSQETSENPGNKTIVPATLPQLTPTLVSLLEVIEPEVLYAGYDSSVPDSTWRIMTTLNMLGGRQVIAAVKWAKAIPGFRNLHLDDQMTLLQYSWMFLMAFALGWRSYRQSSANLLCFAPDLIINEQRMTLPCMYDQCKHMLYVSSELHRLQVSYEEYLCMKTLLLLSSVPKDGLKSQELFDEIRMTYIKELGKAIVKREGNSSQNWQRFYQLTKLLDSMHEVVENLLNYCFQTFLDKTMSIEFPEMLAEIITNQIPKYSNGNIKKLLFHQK

[5] = target: Glucocorticoid receptor (Homo sapiens) (UniProt P04150); experiment: GR-EFC Redistribution (AID 451; calls by dose curve; further: potency means the concentration at half of the fitted maximal effect); conditions: CHO-K1 GR-EFC translocation, beta-gal luminescence, 2 h
Procedure, shortened: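 CHO-K1 cells stably expressing nuclear-localized β-gal enzyme acceptor and GR fused C-terminally to the enzyme donor fragment; ligand-driven nuclear translocation restores β-gal by complementation. Compounds titrated up to 46 uM final, 2 h at 37 °C; luminescence read.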

[6] = target: Mitogen-activated protein kinase 10 (Mus musculus) (UniProt Q61831); experiment: JNK3 AlphaScreen Assay (AID 530; active means well fitted curve in either direction with a large enough effect, not every such curve was filed as active;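 further: kinase came from lysate of stimulated human HepG2 cells; signal reports phosphorylation of biotinylated GST-cJun 1-79 at Ser73 with 10 µM ATP; on the % scale 0 is the no-effect control and ±100 the full control effect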); conditions: JNK3 lysate, c-Jun phosphorylation; series mostly up to 11.4 µM
Procedure, shortened: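 Phosphorylation of biotinylated GST-cJun(1-79) at Ser73 is measured by AlphaScreen proximity luminescence. Enzyme is JNK3 in HepG2 lysates activated with interleukin-1beta and tumor necrosis factor alpha; ATP is 10 uM final.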

[7] = target: 3',5'-cyclic-AMP phosphodiesterase 4B (Homo sapiens) (UniProt Q07343); experiment: qHTS Assay for Inhibitors of PDE-IV (AID 607; active means well fitted activation curve with a large enough effect in the main read-out, with a control signal flat, not every such curve was filed as active; further: % of control where 0% means no effect); conditions: HEK293 ACTOne CNG channel cells, membrane potential fluorescence; series mostly up to 22.9 µM
Sequence of 3',5'-cyclic-AMP phosphodiesterase 4B (Homo sapiens) (Q07343 whole entry, looked up): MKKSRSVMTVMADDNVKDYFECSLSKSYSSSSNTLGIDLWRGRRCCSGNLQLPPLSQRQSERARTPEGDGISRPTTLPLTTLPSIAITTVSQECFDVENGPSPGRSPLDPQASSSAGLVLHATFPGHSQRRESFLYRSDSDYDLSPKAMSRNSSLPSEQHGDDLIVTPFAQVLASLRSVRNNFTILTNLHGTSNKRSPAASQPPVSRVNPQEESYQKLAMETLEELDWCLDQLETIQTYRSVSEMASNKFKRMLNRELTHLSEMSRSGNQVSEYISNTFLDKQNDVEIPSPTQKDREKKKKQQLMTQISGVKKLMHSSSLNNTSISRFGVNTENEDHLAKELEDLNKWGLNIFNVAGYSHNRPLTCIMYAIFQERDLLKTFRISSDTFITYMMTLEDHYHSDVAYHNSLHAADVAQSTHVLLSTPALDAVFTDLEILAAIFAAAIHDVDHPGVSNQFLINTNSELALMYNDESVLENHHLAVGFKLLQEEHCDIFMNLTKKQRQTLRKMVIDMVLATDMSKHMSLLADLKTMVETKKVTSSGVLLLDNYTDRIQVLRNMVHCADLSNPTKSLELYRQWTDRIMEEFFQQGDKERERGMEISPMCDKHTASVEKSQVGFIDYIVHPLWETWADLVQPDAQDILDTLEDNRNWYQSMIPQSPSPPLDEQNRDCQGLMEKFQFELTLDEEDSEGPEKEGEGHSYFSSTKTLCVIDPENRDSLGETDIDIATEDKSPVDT
Procedure, shortened: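 HEK293 ACTOne cells with CNG channel (1000/well), endogenous PDE4; membrane potential dye, compounds up to 22.9 uM final. Fluorescence Ex 535/Em 590; RO 20-1724 (100 uM final) as reference.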

[8] = target: ATP-dependent 6-phosphofructokinase (Trypanosoma brucei brucei) (UniProt O15648); experiment: qHTS Assay to Find Inhibitors of T. brucei phosphofructokinase: hit validation (AID 492961);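 further: luminescence reports ADP formed as PFK phosphorylates fructose-6-phosphate with ATP; on the % scale 0 is the no-effect control and ±100 the full control effect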; conditions: T. brucei PFK, ADP-Glo luminescence; series mostly up to 51.4 µM
Sequence of ATP-dependent 6-phosphofructokinase (Trypanosoma brucei brucei) (O15648 whole entry, looked up): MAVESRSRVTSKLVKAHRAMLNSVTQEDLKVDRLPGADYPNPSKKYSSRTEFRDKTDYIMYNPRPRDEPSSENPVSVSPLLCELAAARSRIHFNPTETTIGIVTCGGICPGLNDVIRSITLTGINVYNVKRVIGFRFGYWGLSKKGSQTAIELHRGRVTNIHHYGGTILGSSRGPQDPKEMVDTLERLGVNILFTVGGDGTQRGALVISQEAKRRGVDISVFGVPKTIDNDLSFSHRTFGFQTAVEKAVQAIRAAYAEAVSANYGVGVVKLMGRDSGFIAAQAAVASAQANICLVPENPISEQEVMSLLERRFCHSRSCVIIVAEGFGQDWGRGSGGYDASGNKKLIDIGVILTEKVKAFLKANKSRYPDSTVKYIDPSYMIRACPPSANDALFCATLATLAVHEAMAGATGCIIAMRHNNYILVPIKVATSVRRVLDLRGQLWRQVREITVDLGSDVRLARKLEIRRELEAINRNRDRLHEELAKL
Procedure, shortened: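 Reaction: 0.1 M triethanolamine pH 8.0, 5 mM MgCl2, F6P 0.5 mM, ATP 0.1 mM, PFK 1.25 nM, 45 min RT. Read-out: ADP-Glo luminescence. Analysis: concentration-response fits, classed by r2 and efficacy.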

[9] = target: Ubiquitin carboxyl-terminal hydrolase 1 (Homo sapiens) (UniProt O94782); experiment: Inhibitors of USP1/UAF1: Pilot qHTS (AID 504865); conditions: purified USP1/UAF1, Ub-rhodamine cleavage fluorescence; series mostly up to 114 µM;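 further: rhodamine fluorescence freed from ubiquitin-rhodamine substrate followed over time; top concentration of the series differs between compounds; on the % scale 0 is the no-effect control and ±100 the full control effect; nearly all actives have a fitted effect of over 35% in size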
Sequence of Ubiquitin carboxyl-terminal hydrolase 1 (Homo sapiens) (O94782 whole entry, looked up): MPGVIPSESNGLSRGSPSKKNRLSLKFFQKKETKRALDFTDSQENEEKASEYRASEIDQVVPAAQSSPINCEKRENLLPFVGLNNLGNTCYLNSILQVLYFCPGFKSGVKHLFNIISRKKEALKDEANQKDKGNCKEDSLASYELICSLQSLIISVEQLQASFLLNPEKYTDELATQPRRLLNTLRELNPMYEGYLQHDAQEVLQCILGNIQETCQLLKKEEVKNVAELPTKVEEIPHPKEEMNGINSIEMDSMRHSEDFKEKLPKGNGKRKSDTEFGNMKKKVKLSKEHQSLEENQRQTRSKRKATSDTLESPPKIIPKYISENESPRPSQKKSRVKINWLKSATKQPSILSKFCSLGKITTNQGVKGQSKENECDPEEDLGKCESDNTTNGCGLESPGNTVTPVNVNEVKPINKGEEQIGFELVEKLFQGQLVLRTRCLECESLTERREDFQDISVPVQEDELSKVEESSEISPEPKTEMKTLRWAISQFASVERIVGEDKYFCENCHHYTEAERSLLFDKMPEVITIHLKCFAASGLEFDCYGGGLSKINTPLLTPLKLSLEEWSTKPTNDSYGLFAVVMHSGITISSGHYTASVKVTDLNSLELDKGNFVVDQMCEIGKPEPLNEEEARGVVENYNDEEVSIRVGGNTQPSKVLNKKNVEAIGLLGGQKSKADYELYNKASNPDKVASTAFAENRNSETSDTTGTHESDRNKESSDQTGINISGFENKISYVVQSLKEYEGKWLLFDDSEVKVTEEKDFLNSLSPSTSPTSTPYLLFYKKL
Procedure, shortened: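 In 50mM HEPES pH 7.8 containing 0.5mM EDTA, 1mM TCEP, 0.1 mg/ml BSA and 0.01% Tween-20, 1nM USP1/UAF1 is exposed to compound for 15 min, then Ub-Rho (150nM final) is added and fluorescence is read over time.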

[10] = target: Luciferin 4-monooxygenase (Photinus pyralis) (UniProt P08659); experiment: Biochemical firefly luciferase enzyme assay for NPC (AID 624030);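 further: purified P. pyralis luciferase at 10 nM with luciferin and ATP substrate; 0% = DMSO and -100% = full luciferase inhibition by PTC124 control; nearly all actives have a fitted effect of over 70% in size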; conditions: purified P. pyralis luciferase, luminescence, 5 min; series mostly up to 58.6 µM
Sequence of Luciferin 4-monooxygenase (Photinus pyralis) (P08659 whole entry, looked up): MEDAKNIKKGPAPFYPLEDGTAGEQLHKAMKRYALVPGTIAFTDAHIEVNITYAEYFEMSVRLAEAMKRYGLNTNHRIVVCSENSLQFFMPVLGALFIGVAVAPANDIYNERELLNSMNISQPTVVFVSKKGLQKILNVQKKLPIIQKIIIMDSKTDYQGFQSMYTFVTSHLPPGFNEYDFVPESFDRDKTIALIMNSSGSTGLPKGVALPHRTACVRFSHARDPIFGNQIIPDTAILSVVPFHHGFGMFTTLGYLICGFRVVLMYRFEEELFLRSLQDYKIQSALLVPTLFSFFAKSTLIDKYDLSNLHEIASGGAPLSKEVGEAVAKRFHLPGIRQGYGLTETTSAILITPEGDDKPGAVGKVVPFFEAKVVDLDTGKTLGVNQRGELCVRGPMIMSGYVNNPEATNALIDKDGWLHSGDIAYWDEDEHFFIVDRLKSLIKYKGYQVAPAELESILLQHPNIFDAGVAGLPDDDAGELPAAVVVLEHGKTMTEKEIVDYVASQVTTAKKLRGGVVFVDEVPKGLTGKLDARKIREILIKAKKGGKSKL
Procedure, shortened: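 Counter-screen for direct inhibition of the luciferase enzyme by approved-drug library compounds, run at 10 nM enzyme in 50 mM Tris acetate (final). Luminescence was read within 5 min of enzyme-buffer addition and normalized to PTC124 versus DMSO (0%).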

[11] = S16 Schwann cell viability assay (CellTiter-Glo assay) (AID 624031); conditions: S16 rat Schwann cells viability, 24 h; series mostly up to 57.5 µM;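 further: cellular ATP luminescence as a viability measure; plate controls were DMSO-treated cells for no effect and cell-free wells for full effect; nearly all actives have a fitted effect of over 70% in size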
Procedure, shortened: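 Native S16 rat Schwann cells, 500-750 cells/well in DMEM with 10% FBS, dosed with compound after overnight culture and incubated 24h at 37 degree Celsius/5% CO2. Viability by CellTiter-Glo luminescence; % activity normalized to no-cell wells and DMSO-treated cells.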

[12] = S16 Schwann cell PMP22 intronic element firefly luciferase assay (AID 624032); conditions: S16 rat Schwann cells, PMP22 element FLuc, 24 h; series mostly up to 57.5 µM;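 further: plate controls were DMSO for no effect and PTC124 positive control mean for full effect; nearly all actives have a fitted effect of over 30% in size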
Procedure, shortened: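 Rat S16 Schwann cells stably carrying a PMP22 intronic element-driven Fluc reporter were seeded overnight, then exposed to compounds for 24 h at 37 °C. Luminescence was normalized to PTC124 (positive control) and DMSO (0% activity).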

[13] = S16 Schwann cell PMP22 intronic element beta-lactamase assay (AID 624044; calls by dose curve;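 further: 0% = DMSO and -100% = potassium clavulanate positive control; nearly all actives have a fitted effect of over 15% in size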); conditions: S16 rat Schwann cells, PMP22 element beta-lactamase FRET, 24 h; series mostly up to 38.3 µM
Procedure, shortened: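 Beta-lactamase reporter under a PMP22 intronic regulatory element in stable S16 rat Schwann cells; 24 h compound exposure. 460 nm blue signal normalized between DMSO (0%) and potassium clavulanate, with 535 nm FRET tracking viability; curves classed by r2 and response.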

[14] = qHTS profiling for inhibitors of Plasmodium falciparum proliferation (AID 504749);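 further: 0% = DMSO vehicle and full inhibition = artemisinin control; nearly all actives have a fitted effect of over 60% in size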; conditions: P. falciparum in erythrocytes, SYBR Green DNA, 72 h, at 28.7 µM (top of the series)
Procedure, shortened: (§1)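 Quantitative HTS: compounds pinned into medium, infected erythrocytes added (0.3% parasitemia, 2.5% hematocrit), 72 h culture at 37 C under 5% CO2. Saponin/Triton lysis with SYBR Green I, overnight RT, then fluorescence read.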

[15] = test system: 3D7; experiment: as above; conditions: P. falciparum in erythrocytes, SYBR Green DNA, 72 h; series mostly up to 28.7 µM
Procedure, shortened: as §1

[16] = test system: 7G8; experiment: as above; conditions: P. falciparum in erythrocytes, SYBR Green DNA, 72 h; series mostly up to 28.7 µM
Procedure, shortened: as §1

[17] = test system: AA1029; experiment: as above; conditions: P. falciparum in erythrocytes, SYBR Green DNA, 72 h; series mostly up to 28.7 µM
Procedure, shortened: as §1

[18] = test system: AS120; experiment: as above; conditions: P. falciparum in erythrocytes, SYBR Green DNA, 72 h; series mostly up to 28.7 µM
Procedure, shortened: as §1

[19] = test system: ATS189; experiment: as above; conditions: P. falciparum in erythrocytes, SYBR Green DNA, 72 h; series mostly up to 28.7 µM
Procedure, shortened: as §1

[20] = test system: C2A; experiment: as above; conditions: P. falciparum in erythrocytes, SYBR Green DNA, 72 h; series mostly up to 28.7 µM
Procedure, shortened: as §1

[21] = test system: CP185; experiment: as above; conditions: P. falciparum in erythrocytes, SYBR Green DNA, 72 h; series mostly up to 28.7 µM
Procedure, shortened: as §1

[22] = test system: CP191; experiment: as above; conditions: P. falciparum in erythrocytes, SYBR Green DNA, 72 h; series mostly up to 28.7 µM
Procedure, shortened: as §1

[23] = test system: CP192; experiment: as above; conditions: P. falciparum in erythrocytes, SYBR Green DNA, 72 h; series mostly up to 28.7 µM
Procedure, shortened: as §1

[24] = test system: CP194; experiment: as above; conditions: P. falciparum in erythrocytes, SYBR Green DNA, 72 h; series mostly up to 28.7 µM
Procedure, shortened: as §1

[25] = test system: CP201; experiment: as above; conditions: P. falciparum in erythrocytes, SYBR Green DNA, 72 h; series mostly up to 28.7 µM
Procedure, shortened: as §1

[26] = test system: CP203; experiment: as above; conditions: P. falciparum in erythrocytes, SYBR Green DNA, 72 h; series mostly up to 28.7 µM
Procedure, shortened: as §1

[27] = test system: CP211; experiment: as above; conditions: P. falciparum in erythrocytes, SYBR Green DNA, 72 h; series mostly up to 28.7 µM
Procedure, shortened: as §1

[28] = test system: CP217; experiment: as above; conditions: P. falciparum in erythrocytes, SYBR Green DNA, 72 h; series mostly up to 28.7 µM
Procedure, shortened: as §1

[29] = test system: CP237; experiment: as above; conditions: P. falciparum in erythrocytes, SYBR Green DNA, 72 h; series mostly up to 28.7 µM
Procedure, shortened: as §1

[30] = test system: CP238; experiment: as above; conditions: P. falciparum in erythrocytes, SYBR Green DNA, 72 h; series mostly up to 28.7 µM
Procedure, shortened: as §1

[31] = test system: CP247; experiment: as above; conditions: P. falciparum in erythrocytes, SYBR Green DNA, 72 h; series mostly up to 28.7 µM
Procedure, shortened: as §1

[32] = test system: CP250; experiment: as above; conditions: P. falciparum in erythrocytes, SYBR Green DNA, 72 h; series mostly up to 28.7 µM
Procedure, shortened: as §1

[33] = test system: CP252; experiment: as above; conditions: P. falciparum in erythrocytes, SYBR Green DNA, 72 h; series mostly up to 28.7 µM
Procedure, shortened: as §1

[34] = test system: CP256; experiment: as above; conditions: P. falciparum in erythrocytes, SYBR Green DNA, 72 h; series mostly up to 28.7 µM
Procedure, shortened: as §1

C[C@H](CCC(=O)O)[C@H]1CC[C@@H]2[C@H]3[C@@H](C[C@@H](O)[C@]21C)[C@]1(C)CC[C@H](O)C[C@@H]1C[C@@H]3O
inactive: Potency [1] > 11.4 µM | activity change, negative = inhibition [2] 1.25% | activity, negative = inhibition [3] 13% | Potency [4] > 46 µM | Potency [5] > 9.22 µM | Potency [6] | Potency [7] | outcome [8] | Potency [9] | outcome [10] | Potency [11] | Potency [12] | outcome [13] | activity, negative = inhibition ([14]; parasite line A) -6.11% | activity, negative = inhibition ([14]; parasite line B) -10.8% | Potency [15] | Potency [16] | Potency [17] | Potency [18] | Potency [19] | Potency [20] | Potency [21] | Potency [22] | Potency [23] | Potency [24] | Potency [25] | Potency [26] | Potency [27] | Potency [28] | Potency [29] | Potency [30] | Potency [31] | Potency [32] | Potency [33] | Potency [34]
